Our source for the survival values is PubChem BioAssay AID463173 (ICCB-Longwood Screening Facility, Harvard Medical School, 2010).

The whole screen tested about 52,000 compounds, of which about 4,300 (8.3%) were called active. The sample holds actives, similar compounds and a random draw of the others, so the mix is not that of the screen. Cut-off read from the data, not from the text of the source: active = survival mostly below about 52% (no sharp cut-off); inactive = mostly above about 56%.

The test concerns DeltatarO mutant. Kind of test: growth inhibition of S. aureus wild type versus tarO mutant, primary screen, teichoic acid synthesis inhibitors, RN4220, OD600 (AID 463173). Particulars: OD600, 18 h, hits give low values, screened at 18.75 µg/mL (by protocol).
With `COCCn1c(C)cc(O)c(C(c2ccc(F)cc2)N2CCN(c3ccccc3)CC2)c1=O` (stereo not drawn), the survival is 47% (active). For `CC(C)OCCCNC(=O)CN1C(=O)COc2ccc(S(=O)(=O)N3CCOCC3)cc21` the value was 79% (inactive). As to `O=C(Nc1ccc(OC(F)(F)F)cc1)C(NS(=O)(=O)c1cccc2nsnc12)c1ccccc1` (stereo not drawn), the survival is 56% (inactive). For `N#Cc1ccccc1Cn1c(=O)n(Cc2ccc(C(=O)NC3CCN(Cc4ccccc4)CC3)cc2)c(=O)c2ccccc21` the value was 90% (inactive); for `O=S(=O)(c1ccc(Cl)cc1)c1nc(-c2ccccc2Br)oc1N1CCOCC1`, 59% (inactive); for `CCN1CCN(C(=O)Cn2ncc3c4ccccc4n(Cc4ccccc4F)c3c2=O)CC1`, 95% (inactive). As for `O=C(Cn1nc(C(F)(F)F)c2c1CCC2)Nc1ccc(Cl)cc1`, the survival was 54% (inactive). For `CCOc1ccc2c(c1)c(=O)c(S(=O)(=O)c1ccc(C)cc1)cn2CC(=O)Nc1ccc(C)cc1` the value was 66% (inactive); for `CC1CCCC(C)N1C(=O)CN1CCC(N2CCCCC2)CC1` (stereo not drawn), 94% (inactive). To `CCNc1nc2c(c(=O)n(C)c(=O)n2C)n1CC(O)COc1ccccc1` (stereo not drawn) belongs 61% (inactive); to `COc1cccc(NC(=O)CCc2nc(-c3cc(OC)c(OC)c(OC)c3)no2)c1`, 73% (inactive); to `COCCCn1c(=O)c2sccc2n2c(CCCC(=O)NCc3ccc(F)cc3)nnc12`, 92% (inactive).

As for `Cc1ccc(Nc2cc(C(=O)NCc3cccs3)c3ccccc3n2)c(C)c1`, the survival was 72% (inactive).

With `Cc1ccc2c(=O)cc(C(=O)Nc3c(C)cccc3C)oc2c1`, the survival was 44% (active). Regarding `O=C(CNCC1CCCO1)Nc1ccccc1-n1cccc1` (stereo not drawn), the survival was 70% (inactive). With `Cc1oc2ccc(O)c(CN3CCCC3)c2c1C(=O)Nc1cccc(Cl)c1C`, the survival is 71% (inactive). For the compound `CCOc1ccccc1NC(=O)C(c1ccccc1)N1Cc2ccccc2C1=O` (stereo not drawn), the survival is 96% (inactive).

As to `CCCOc1ccc(NC(=O)CC2C(=O)N(c3ccc(F)cc3)C(=O)N2CC(C)C)cc1` (stereo not drawn), the survival was 64% (inactive). For `O=C(CN1C(=O)COc2ccc(S(=O)(=O)N3CCOCC3)cc21)N1CCN(c2ccccc2)CC1` the value was 116% (inactive); for `CC1=C(C(=O)Nc2ccc(C)cc2C)C(c2ccc[nH]2)n2ncnc2N1` (stereo not drawn), 89% (inactive). For `CC(C)CCn1c(=O)c2sccc2n2c(CCCC(=O)NCCc3ccccc3)nnc12` the value was 68% (inactive); for `CC(=O)N1CCCc2cc(S(=O)(=O)N3CCCC(C(=O)Nc4ccc(C)cc4C)C3)ccc21` (stereo not drawn), 71% (inactive). To `CCS(=O)(=O)c1ncc(N(Cc2ccco2)Cc2sccc2C)c(C(=O)Nc2cc(C)ccc2C)n1` belongs 106% (inactive). As to `COc1cc2c(C(=O)N3CCN(c4cc(Cl)ccc4C)CC3)cn(CC(C)C)c(=O)c2cc1OC`, the survival was 40% (active). For `Cc1ccc(-n2ncc3c(NCCC4=CCCCC4)ncnc32)cc1C` the value was 119% (inactive). For the compound `Cc1ccc(-c2nnc(SCC(=O)NCc3ccccc3)o2)cc1`, the survival was 142% (inactive). As to `COc1ccc2c(c1)c1c(c(=O)n(-c3ccc(OC)c(OC)c3)c(=O)n1Cc1ccc(C)cc1)n2C`, the survival is 73% (inactive). To `O=C(CSCc1ccc(F)cc1)N1CCN(c2ccccc2F)CC1` belongs 102% (inactive); to `O=C(c1ccccc1)n1nc(-c2ccc(Cl)cc2)nc1NCc1ccco1`, 23% (active); to `CCOC(=O)c1c(S(=O)(=O)NCC(=O)N2CCN(c3ccccc3OC)CC2)c(C)n(C)c1C`, 77% (inactive). For `COc1ccc(-c2cc(C(F)(F)F)nc(SCC(=O)NCc3ccc(Cl)cc3)n2)cc1` the value was 62% (inactive); for `Cc1oc2c(C)c3oc(=O)c(CCC(=O)N4CCCCC4)c(C)c3cc2c1C`, 89% (inactive). For `COc1ccc(CNC(=O)CCn2nc(C)c3c(C)n(-c4ccccc4)nc3c2=O)cc1OC` the value was 0% (active); for `CCN(C(=O)c1cc2cc3ccc(OC)cc3nc2o1)c1cccc(C)c1`, 6% (active); for `CCN(CC)c1ncnc2c1cnn2-c1cc(Cl)ccc1C`, -5% (active). Take `CCCN1C(C(=O)c2ccccc2)=C(OC(=O)COc2ccccc2)c2ccccc2S1(=O)=O`: the survival was 49% (inactive).

For `COc1ccc(C)cc1NC(=O)c1cc(S(=O)(=O)NCCC2=CCCCC2)ccc1F`, the survival was 105% (inactive).

On to `Cc1ccc2c(c1)NC(=O)c1cccnc1O2`, for which the survival is 94% (inactive). To `Cc1ccc2onc(CC(=O)Nc3ccc(C(C)C)cc3)c2c1` belongs 46% (active); to `O=c1oc2cc(O)ccc2cc1-c1nnc(Nc2ccccc2F)s1`, 59% (inactive). To `CC(CNC(=O)c1csc2c1CCCCC2)c1ccccc1` (stereo not drawn) belongs -1% (active). As for `Cc1ccc(NC(=O)CSc2nc(C)cc(C)c2C(=O)Nc2cccc(C)c2)cc1`, the survival was 49% (inactive). For `COc1cccc(NC(=O)Nc2ccc3c(c2)N(C)C(=O)c2ccccc2S3)c1` the value was 51% (inactive).

On to `Cc1ccc(Cl)cc1NS(=O)(=O)c1ccc2oc(=O)c3ncn(C)c3c2c1`, for which the survival was 124% (inactive). To `COCCNc1c(-c2ccc(N)cc2)nc2ccc(C)cn12` belongs 65% (inactive); to `Cc1ccc(-n2c(CCC(=O)O)ccc2-c2cccs2)cc1C`, 46% (inactive); to `COC(=O)c1c(NC(=O)c2nc(SCc3cccc(C)c3)ncc2Cl)sc2c1CCCC2`, 113% (inactive). To `COc1ccc(CC(=O)NCCc2sc(-c3cccc(F)c3)nc2C)cc1` belongs 68% (inactive); to `CC(C)CCNC(=O)CCC(=O)N1Cc2ccccc2Oc2ncccc21`, 55% (inactive). Turning to `O=C(NCc1ccc(F)cc1)c1c(O)nc2ccccn2c1=O`, the survival was 44% (active). For `CCOC(=O)c1ccc(NC(=O)CSc2nc3ccccc3c(=O)n2CCNC(C)=O)cc1` the value was 91% (inactive); for `CC(C)(C)OC(=O)N1CCC(c2c(C(=O)NC3CCCCC3)cnn2-c2cccc(F)c2)CC1`, 128% (inactive); for `COc1ccccc1OC(C)C(=O)Nc1c(C(=O)c2ccc(Cl)cc2)oc2ccccc12` (stereo not drawn), 81% (inactive). For `CCOc1cc(C2Nc3ccccc3-c3nnc(SCc4ccccc4)nc3O2)ccc1OC` (stereo not drawn), the survival is 45% (active). For `CCOc1ccc(NC(=O)CC2C(=O)N(c3ccc(F)cc3)C(=O)N2Cc2ccc(OC)c(OC)c2)cc1` (stereo not drawn) the value was 90% (inactive); for `CCOc1ccc(CNC(=O)CCCn2c(=O)c3cccn3c3ccc(F)cc32)cc1`, 41% (active); for `O=S(=O)(Nc1ccc(F)cc1F)c1ccc(Br)s1`, 22% (active). To `Cc1ccc(NC(=O)CN2C=NS(=O)(=O)c3ccccc32)c(C)c1` belongs 99% (inactive); to `O=C(CSc1nc(=O)n(Cc2ccco2)c2c1CCC2)NCc1ccc(Cl)cc1`, 69% (inactive); to `CCOc1ccc(CCNS(=O)(=O)c2cc(Br)cc3c2N(C(C)=O)CC3)cc1OCC`, 103% (inactive). For `Cc1ccc(-c2nnc(Nc3cccc(O)c3)c3ccccc23)cc1S(=O)(=O)N1CCCCC1` the value was 60% (inactive); for `COc1ccc(C)cc1N(C)C(=O)CCc1nc(-c2ccccc2F)no1`, 45% (inactive); for `O=C(c1ccc(F)cc1F)N1CCC(c2noc(-c3ccc(S(=O)(=O)N4CCCC4)cc3)n2)CC1`, 97% (inactive).

Consider `CCOC(=O)c1c(NC(=O)c2ccc(OC)cc2)sc2c1CCCCC2`, for which the survival was 2% (active). To `O=C(COc1ccccc1[N+](=O)[O-])Nc1cccc(-c2nc3ccccc3s2)c1` belongs 65% (inactive); to `Cc1ccccc1OCCn1c(CCNC(=O)C2CCCCC2)nc2ccccc21`, 77% (inactive). For `CCOc1ccc(NC(=O)CSc2ccc(-c3sc(-c4ccccc4)nc3C)nn2)cc1` the value was 15% (active); for `CCCCOc1ccc(C2C(=O)N(C3CCCCC3)CC(=O)N2C2CCCCC2)cc1` (stereo not drawn), 94% (inactive).

In the case of `Cc1ccc(C#N)c(SCC(=O)O)n1`, the survival is 91% (inactive). For `Cc1cc(N2CCN(C)CC2)nc2ccc(NC(=O)Nc3ccccc3)cc12` the value was 65% (inactive); for `Cc1ccccc1C(=O)OCc1cc(=O)n2c(C)csc2n1`, 109% (inactive); for `Cc1ccc(NS(=O)(=O)c2cn(C)c(C)n2)c(Br)c1`, 69% (inactive).

Regarding `COc1ccccc1CNc1ccc(-c2nc(-c3ccccn3)no2)cc1[N+](=O)[O-]`, the survival was 43% (active).

Take `O=C(O)CCCN1CCCC1=O`: the survival is 81% (inactive). With `CCOc1ccc(-n2nc3ccc(NC(=O)Cc4ccccc4)cc3n2)cc1`, the survival is 74% (inactive). For `Cc1cccc(NC(=O)c2cc(S(=O)(=O)N3CCc4ccccc43)ccc2F)c1C` the value was 65% (inactive). For `CCc1cccc(NC(=O)c2c(N3CCCC3=O)c3cc(C)ccc3n2C)c1` the value was 74% (inactive); for `CCc1ccc2oc(-c3cccc(NC(=O)COc4ccccc4Cl)c3)nc2c1`, 57% (inactive). To `Cc1ccc(Cn2c(SCc3ccc(C(=O)NC4CCCCC4)cc3)nc3ccncc32)cc1` belongs 71% (inactive). For `COc1ccc(CNC(=O)C(C)n2ccc3cc(S(=O)(=O)N4CCCC4)ccc32)cc1OC` (stereo not drawn), the survival is 85% (inactive). For `COc1cccc(C(=O)N(Cc2ccc(C)o2)C2CCS(=O)(=O)C2)c1` (stereo not drawn) the value was 96% (inactive). For the compound `Cc1ccc(NC(=O)CCN2CCN(CCO)CC2)cc1C`, the survival was 54% (inactive). For `CCOC(=O)c1cc2c(=O)n3ccccc3nc2n(CC2CCCO2)c1=NC(=O)c1cccc(C(F)(F)F)c1` (stereo not drawn) the value was 97% (inactive).
